Measured values taken from PubChem BioAssay.
Activity calls are given as the source filed them.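 How the source made its calls, unless noted: active means fluorescence slope higher than the sample average by over 3 SD (cut at about -0.22 in these data, passing the limit was not always enough); inactive means the rest.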

Legend:
[1] = inhibitors of TNFa-induced NFkB p65 translocation, primary screen, imaging, HUVEC, MLSMR starter and 10KST1 sets (AID 438;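 active means inhibition above 20% together with a positive visual image hit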;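 further: compound added about 3h40 before a 20 min TNFalpha stimulation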;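 on inhibition: signal is the nuclear over cytoplasmic p65 intensity ratio per well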); conditions: HUVEC TNFa-induced p65 nuclear translocation; cell count: measured here: nuclei count (cytotoxicity indicator), at 2.08 µM; inhibition: at 2 µM, stronger effect = higher value, 0% TNFa-plus-vehicle, 100% no-TNFa wells
[2] = reduction of polyQ htt aggregates in cells – imaging, exon1htt(103Q)mCFP cells, high-content imaging, primary screen (AID 483;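 active means visual image review flags a hit and inhibition of aggregation exceeds 20%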;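 further: compound exposure lasted 3 days before fixation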;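 on nuclei count: percent of the per-plate median nuclei count of sample wells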); conditions: exon1htt(103Q)mCFP cell line, aggregate imaging, at 2 µM; inhibition of aggregation: stronger effect = higher value; nuclei count: measured here: cell count, toxicity
[3] = endothelial E-selectin expression blockers – imaging, HUVEC, immunofluorescence, MLSMR starter and 10KST1 sets, primary screen (AID 487;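 active means visually confirmed hit in the image check and inhibition above 20%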;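 on inhibition: signal is fraction of cell area covered by stained E-selectin grains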;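 on nuclei count: 100% = median nuclei count of all wells on the same plate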); conditions: HUVEC TNFalpha-induced E-selectin immunofluorescence imaging, at 2 µM; inhibition: stronger effect = higher value; nuclei count: measured here: cell number, toxicity
[4] = molecular target: Voltage-gated potassium channel subunit beta-2 (Rattus norvegicus) (UniProt P62483); test: inhibitors of rat Kvbeta2 reductase activity – biochemical, NADPH fluorescence, primary screen (AID 622); conditions: recombinant KvBeta, 4-cyanobenzaldehyde reduction, at 10 µM, stronger effect = higher value;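 further: slope of raw intensity against log time taken from 70 to 1610 s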
Sequence of Voltage-gated potassium channel subunit beta-2 (Rattus norvegicus) (P62483 whole entry, looked up): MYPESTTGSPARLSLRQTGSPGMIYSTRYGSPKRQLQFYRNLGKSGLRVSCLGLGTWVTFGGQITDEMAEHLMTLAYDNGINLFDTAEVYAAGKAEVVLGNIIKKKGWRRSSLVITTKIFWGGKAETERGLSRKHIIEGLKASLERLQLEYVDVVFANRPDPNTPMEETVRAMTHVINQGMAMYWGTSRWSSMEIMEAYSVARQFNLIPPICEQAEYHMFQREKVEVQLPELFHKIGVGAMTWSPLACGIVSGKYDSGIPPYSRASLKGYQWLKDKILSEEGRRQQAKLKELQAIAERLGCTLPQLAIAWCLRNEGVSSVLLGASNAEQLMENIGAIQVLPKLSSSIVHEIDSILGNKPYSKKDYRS

[5] = molecular target: Voltage-gated potassium channel subunit beta-2 (Rattus norvegicus) (UniProt P62483); test: enhancers of rat Kvbeta2 NADPH turnover – biochemical, NADPH fluorescence, primary screen (AID 623;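 active means NADPH fluorescence slope more negative than the mean of all samples by about 3 SD, 99.7% confidence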;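 further: fluorescence intensity change per second fitted from 20 to 320 s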); conditions: Recombinant KvBeta, NADPH fluorescence decrease slope, 10 min; at 10 µM; stronger effect = lower value
[6] = molecular target: Alpha-2C adrenergic receptor (Homo sapiens) (UniProt P18825); test: compounds altering alpha2C-coupled GIRK flux – cell-based, HEK293 alpha2C/GIRK1/2, thallium flux, primary screen (AID 624;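 active means fluorescence slope after compound addition differing from the mean of all screened samples at 99.7% confidence, in either direction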;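 further: slope of fluorescence ratio to pre-addition baseline per second over 15 to 24 s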); conditions: thallium flux BTC fluorescence, at 10 µM, actives lie on both sides
Sequence of Alpha-2C adrenergic receptor (Homo sapiens) (P18825 whole entry, looked up): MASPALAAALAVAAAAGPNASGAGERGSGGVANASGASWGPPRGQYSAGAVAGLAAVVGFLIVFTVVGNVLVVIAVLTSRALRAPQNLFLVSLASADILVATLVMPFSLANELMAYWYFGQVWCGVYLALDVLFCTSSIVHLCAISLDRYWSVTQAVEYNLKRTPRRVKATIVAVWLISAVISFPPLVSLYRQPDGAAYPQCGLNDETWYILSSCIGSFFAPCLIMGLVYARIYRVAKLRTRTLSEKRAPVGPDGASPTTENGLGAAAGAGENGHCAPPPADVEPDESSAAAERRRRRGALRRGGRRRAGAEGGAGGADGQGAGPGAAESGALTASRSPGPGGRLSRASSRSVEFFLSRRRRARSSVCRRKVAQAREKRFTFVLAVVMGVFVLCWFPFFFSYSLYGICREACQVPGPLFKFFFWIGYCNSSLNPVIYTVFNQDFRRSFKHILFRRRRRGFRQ

[7] = blockers of RIG-like receptor reporter activation – cell-based, Sendai virus stimulus, luciferase, 10K MLSCN set, TLR/RLR signaling modifier project, primary screen (AID 602276;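 active means inhibition at or above 50% at 10 µM; inactive means inhibition below 50%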;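 further: firefly luciferase from ISG56 promoter only with Renilla not read in this screen; 0% = Sendai virus plus DMSO and 100% = medium plus DMSO without virus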); conditions: HEK293 RL24 IRF3 luciferase reporter, at 10 µM, stronger effect = higher value
[8] = TLR3 IRF3 reporter activation blockers – cell-based, poly I:C stimulus, luciferase, 10K MLSCN set, primary screen (AID 602277;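 active means inhibition of the reporter signal at or above 50%; inactive means inhibition below 50%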); conditions: HEK293-TLR3 RL24 IRF3 luciferase reporter, at 10 µM, stronger effect = higher value

| Structure (SMILES) | cell count [1] | inhibition [1] | inhibition of aggregation [2] | nuclei count [2] [%] | inhibition [3] | nuclei count [3] [%] | fluorescence slope [4] | NADPH fluorescence slope [5] | slope [6] | inhibition [7] | inhibition [8] |
| --- | --- | --- | --- | --- | --- | --- | --- | --- | --- | --- | --- |
| CN(C)c1ccc(NC(=O)c2ccncc2)c2ccccc12 | 315 | 2.7% (inactive) | 6.2% (inactive) | 94.4 | -88.6% (inactive) | 105 | -0.316 (inactive) | -5.4e-05 (inactive) | 0.00482 (inactive) | 15.4% (inactive) | 12% (inactive) |
| COc1cccc(-n2c(SCC(=O)Nc3cc(C)on3)nc3c([nH]c4ccccc43)c2=O)c1 | 600 | 8% (inactive) | -10.2% (inactive) | 89.7 | -41% (inactive) | 118 | -0.539 (inactive) | -7.7e-06 (inactive) | 0.00757 (inactive) | 24% (inactive) | 28.7% (inactive) |
| Cc1ccc(CCNC(=O)C2CCN(S(=O)(=O)c3ccc4c(c3)CCC(=O)N4)CC2)cc1 | 742 | 2.2% (inactive) | -19.2% (inactive) | 114 | 27% (inactive) | 102 | -0.56 (inactive) | 1.8e-05 (inactive) | 0.00653 (inactive) | -8.22% (inactive) | -0.993% (inactive) |
| Cn1c(=O)c2c(nc(NCc3ccccc3)n2CCCc2ccccc2)n(C)c1=O | 759 | -1.6% (inactive) | 5.6% (inactive) | 101 | -77.1% (inactive) | 121 | -0.521 (inactive) | -1.3e-05 (inactive) | 0.00474 (inactive) | 16.3% (inactive) | 26.8% (inactive) |
| CCOC(=O)N1CCN(S(=O)(=O)c2ccc(OCC)c(C)c2)CC1 | 604 | -11.1% (inactive) | -7.7% (inactive) | 106 | 8.2% (inactive) | 102 | -0.625 (inactive) | -3.8e-06 (inactive) | 0.00615 (inactive) | 0.885% (inactive) | 11.9% (inactive) |
| C/C(N)=C(/C#N)C(=O)CSc1nnc(Nc2cccc(C)c2)s1 | 451 | 2.9% (inactive) | 5.1% (inactive) | 101 | -79.4% (inactive) | 130 | -0.492 (inactive) | -3.5e-05 (inactive) | 0.00453 (inactive) | -7.88% (inactive) | -32.1% (inactive) |
| O=C(CSc1ncnc2c1oc1ccccc12)NCc1ccco1 | 398 | 1.5% (inactive) | -6.6% (inactive) | 99.3 | -38.6% (inactive) | 105 | -0.61 (inactive) | -2.9e-05 (inactive) | 0.00442 (inactive) | 15.1% (inactive) | 25% (inactive) |
| O=C(NCN1CCCCC1)c1cccnc1 | 327 | 7% (inactive) | -1.5% (inactive) | 87.9 | -20% (inactive) | 92.8 | -0.488 (inactive) | -4.4e-05 (inactive) | 0.00701 (inactive) | 5.02% (inactive) | 35.7% (inactive) |
| CC1=C(C(N)=O)C(c2ccncc2)n2nc(-c3ccccc3Cl)nc2N1 (stereo not drawn) | 617 | 0% (inactive) | 5.7% (inactive) | 92.1 | -1.2% (inactive) | 109 | -0.528 (inactive) | -2.9e-05 (inactive) | 0.00735 (inactive) | 3.63% (inactive) | 21.9% (inactive) |
| CCC(Sc1nc2sc(C(=O)OC)c(C)c2c(=O)n1N)C(=O)NCC1CCCO1 (stereo not drawn) | 477 | 7.5% (inactive) | -2.8% (inactive) | 117 | 12% (inactive) | 98.2 | -0.592 (inactive) | -6.1e-05 (inactive) | 0.00714 (inactive) | 7.5% (inactive) | 11.6% (inactive) |
| Cn1c(-c2ccc(C(C)(C)C)cc2)n[nH]c1=S | 647 | -5.8% (inactive) | -4.8% (inactive) | 77.2 | 47.5% (inactive) | 79.7 | -0.46 (inactive) | -0.000112 (inactive) | 0.00619 (inactive) | -11.8% (inactive) | -25.2% (inactive) |
| Cc1nnc(SCC(=O)N2CCN(S(=O)(=O)c3ccccc3)CC2)[nH]c1=O | 711 | 9.4% (inactive) | 7.1% (inactive) | 103 | -39.5% (inactive) | 127 | -0.509 (inactive) | -6e-05 (inactive) | 0.00552 (inactive) | 3.92% (inactive) | 13.4% (inactive) |
| Cc1cc(C)nc(SC2=CS(=O)(=O)c3ccccc32)n1 | 409 | 4.2% (inactive) | -0.8% (inactive) | 107 | -15.3% (inactive) | 95.9 | -0.358 (inactive) | 3.3e-05 (inactive) | 0.00592 (inactive) | 9.85% (inactive) | -5.16% (inactive) |
| COC(=O)Nc1ccccc1C(=O)N1CCCCC1 | 403 | 9.9% (inactive) | 4% (inactive) | 120 | -25.5% (inactive) | 112 | -0.597 (inactive) | -8.5e-07 (inactive) | 0.00473 (inactive) | 6.49% (inactive) | 13.9% (inactive) |
| O=C(Cn1nc(-c2ccc3c(c2)OCCO3)ccc1=O)Nc1ccc(N2CCOCC2)cc1 | 270 | 11.8% (inactive) | -53.9% (inactive) | 90.7 | -60.3% (inactive) | 111 | -0.429 (inactive) | -5.2e-05 (inactive) | 0.00403 (inactive) | 2.21% (inactive) | 21% (inactive) |
| O=C(Nc1ccccc1C(=O)N1CCOCC1)C1COc2ccccc2O1 (stereo not drawn) | 355 | 3.3% (inactive) | -5.7% (inactive) | 105 | -70.1% (inactive) | 123 | -0.437 (inactive) | -1.5e-05 (inactive) | 0.00506 (inactive) | 6.31% (inactive) | 11.6% (inactive) |
| COC(=O)CSC1=NS(=O)(=O)c2ccccc21 | 340 | 1.2% (inactive) | 19.6% (inactive) | 91.3 | 45.9% (inactive) | 113 | -0.5 (inactive) | -3.6e-05 (inactive) | 0.00571 (inactive) | 20.5% (inactive) | 21.4% (inactive) |
| O=C1C2CC=C(Cl)CC2C(=O)N1c1ncn[nH]1 (stereo not drawn) | 329 | 5.5% (inactive) | 7.6% (inactive) | 98.3 | -62.1% (inactive) | 113 | -0.483 (inactive) | -5.8e-05 (inactive) | 0.00499 (inactive) | 12.6% (inactive) | 14% (inactive) |
| S=c1[nH]nc(-c2ccco2)n1-c1cccc2ccccc12 | 390 | 1.5% (inactive) | -1.8% (inactive) | 111 | -181% (inactive) | 104 | -0.526 (inactive) | 3.2e-05 (inactive) | 0.00555 (inactive) | -23.7% (inactive) | -8.5% (inactive) |
| COCCn1c(SCC(=O)N(C(C)C)C(C)C)nnc1-c1cc2ccccc2cc1O | 362 | 0% (inactive) | 25.9% (inactive) | 88.5 | -1% (inactive) | 97.7 | -0.366 (inactive) | 1.3e-05 (inactive) | 0.00457 (inactive) | 11.9% (inactive) | 20.1% (inactive) |
| CC(=O)c1coc2ccc(OCC(=O)O)cc12 | 678 | -11.2% (inactive) | -4.6% (inactive) | 110 | -42.3% (inactive) | 110 | -0.598 (inactive) | -4.1e-05 (inactive) | 0.00474 (inactive) | 6.78% (inactive) | 15.6% (inactive) |
| Cc1nc2cc(C(=O)O)ccc2n1-c1ccc(F)cc1F | 672 | -1.5% (inactive) | -2.2% (inactive) | 99.5 | -12.5% (inactive) | 116 | -0.527 (inactive) | -4.1e-05 (inactive) | 0.00687 (inactive) | 4.77% (inactive) | 27.2% (inactive) |
| O=C(Nc1ccc(Cl)cc1C(=O)O)c1ccc2c(c1)C(=O)N(Cc1ccco1)C2=O | 366 | 0.3% (inactive) | -2.8% (inactive) | 105 | -34.4% (inactive) | 119 | -0.493 (inactive) | -4.3e-05 (inactive) | 0.00498 (inactive) | 23.5% (inactive) | 28.2% (inactive) |
| O=C(CCN1C(=O)C2C3C=CC(C3)C2C1=O)Nc1c(F)cc(F)cc1Br (stereo not drawn) | 827 | -6.6% (inactive) | 16.5% (inactive) | 95.3 | -21.9% (inactive) | 120 | -0.587 (inactive) | -6.8e-05 (inactive) | 0.00666 (inactive) | -0.108% (inactive) | 11.7% (inactive) |
| Cc1nnc(SCc2ccccc2F)n1NCc1cccs1 | 767 | -3.9% (inactive) | -8.1% (inactive) | 106 | -71% (inactive) | 113 | -0.47 (inactive) | -4.7e-05 (inactive) | 0.00631 (inactive) | -2.84% (inactive) | -9.57% (inactive) |
| CCOC(=O)N1CCC(NC(=O)c2cnn3ccccc23)CC1 | 761 | 7.4% (inactive) | -3.3% (inactive) | 88.5 | -67% (inactive) | 113 | -0.589 (inactive) | 4.8e-07 (inactive) | 0.0078 (inactive) | -3.54% (inactive) | 9.82% (inactive) |
| CC(=O)c1n[nH]nc1NC(=O)c1ccccc1 | 574 | -25.8% (inactive) | -6.9% (inactive) | 100 | -46.6% (inactive) | 119 | -0.525 (inactive) | -2.5e-05 (inactive) | 0.00678 (inactive) | 4.32% (inactive) | -46% (inactive) |
| CCc1cccc(NC(=O)C2CCCN(S(=O)(=O)c3c(C)[nH]c(=O)[nH]c3=O)C2)c1 (stereo not drawn) | 325 | -10.3% (inactive) | 0.8% (inactive) | 106 | -57.4% (inactive) | 104 | -0.405 (inactive) | -3.6e-05 (inactive) | 0.0033 (inactive) | 9.85% (inactive) | 23.9% (inactive) |
